Screening data from PubChem.
Only some compounds are listed: those with a hit (about 1.6% of all), similar ones and a draw of the others.
sEH inh = soluble epoxide hydrolase (human) inhibition. inhibition, % at 2 µM. P34913. recombinant human sEH enzymatic activity assay. hit rate 0.34% among 91,000; in the data active = inhibition above about 80%
PLK1 PBD inh = blocks phosphopeptide binding to human Plk1 polo box domain. Plk1 PBD phosphopeptide binding, fluorescence polarization. inhibition, %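 (tested at about 20 µM)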. hit rate 0.13% among 97,000. AID 693; in the data active = inhibition above about 34%, passing the limit was not always enough
Target sequence (P53350 whole entry, looked up, the tested form may be a part): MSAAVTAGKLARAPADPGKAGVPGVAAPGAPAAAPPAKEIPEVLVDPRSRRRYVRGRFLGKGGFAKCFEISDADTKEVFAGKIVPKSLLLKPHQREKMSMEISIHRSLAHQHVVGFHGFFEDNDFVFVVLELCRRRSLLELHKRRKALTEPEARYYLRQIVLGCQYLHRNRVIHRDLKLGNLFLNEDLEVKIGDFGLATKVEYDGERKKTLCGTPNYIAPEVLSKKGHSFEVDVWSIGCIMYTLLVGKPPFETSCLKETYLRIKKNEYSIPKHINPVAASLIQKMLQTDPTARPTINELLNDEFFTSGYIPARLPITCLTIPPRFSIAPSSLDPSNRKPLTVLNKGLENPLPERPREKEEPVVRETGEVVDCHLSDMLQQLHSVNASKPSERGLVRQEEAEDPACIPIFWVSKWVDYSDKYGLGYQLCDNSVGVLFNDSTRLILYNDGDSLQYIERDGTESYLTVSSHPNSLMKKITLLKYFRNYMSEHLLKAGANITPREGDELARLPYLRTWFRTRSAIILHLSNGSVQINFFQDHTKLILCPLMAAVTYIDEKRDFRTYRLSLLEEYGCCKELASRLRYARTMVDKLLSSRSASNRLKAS
PTK2B oligo ant = blocks oligomerization of human Pyk2 in cells. Q293 cells, Pyk2 FERM NanoBiT luminescence; active compounds read low. z-score (the deposit names both 25 µM and 10 µM). hit rate 0.83% among 99,000. AID 1347419;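 active = Z-score of -3 or lower, scaled per plate to the spread of control and sample wells; inactive = z-score above -3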;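 also: negative z-score means lost luminescence so less FERM oligomerization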
PLK1 inh = PLK1 (human) kinase inhibition | inhibition, % at 10 µM | hit rate 0.53% among 97,000 | recombinant PLK1 kinase, TR-FRET peptide phosphorylation;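 active = inhibition of 50% or more in the single-concentration screen; inactive = inhibition below 50%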;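 also: 0% = DMSO max control and 100% = H-89 dihydrochloride min control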
sEH act = increases human soluble epoxide hydrolase activity; purified human sEH enzymatic activity, activator screen; P34913; AID 717; activation, % at 2 µM; hit rate 0.04% among 91,000; in the data active = activation above about 37%
An asterisk follows results filed as active; / = no result shown.

SMILES	sEH inh	PLK1 PBD inh	PTK2B oligo ant	PLK1 inh	sEH act
CCN(CCCNS(=O)(=O)c1ccc2c(c1)CCN2C(C)=O)c1cccc(C)c1	-9.1	9.8	/	-12.7	10.9
COc1ccc(OC)c(NC(=O)COC(=O)c2c3c(nc4ccccc24)CCCC3)c1	13.8	-17.9	-4.38*	-7.9	-12.2
Cc1ccc(/C=N/N2CCN(Cc3cccc4ccccc34)CC2)s1	/	/	/	-5.9	/
Cc1ccc(C(=C2C3C=CC2C2C(=O)NC(=O)C32)c2ccc(C)cc2)cc1 (stereo unspecified)	5.9	3.4	-2.01	-9.1	-5.8
c1ccc(C2=Nn3c(nnc3-c3cc(-c4ccccc4)n[nH]3)SC2)cc1	-3.2	-25.9	-3.26*	-4.7	0.8
Cc1nn(-c2ccccc2)c(C)c1C(=O)OCC(=O)NC12CC3CC(CC(C3)C1)C2	/	-45.5	-3.13*	-12.5	/
Cn1c(=O)c(C(=O)CSc2nncs2)c(N)n(Cc2ccccc2)c1=O	-5.5	-3.7	0.12	-18.9	4.9
O=C(c1ccco1)N1CCN(S(=O)(=O)c2ccc3c(c2)CCN3C(=O)C2CC2)CC1	/	-20.0	0.31	-3.7	/
COc1ccnc(NCc2ccc(Cl)cc2)c1C#N	1.2	-11.2	-3.56*	-3.7	0.6
O=C(Nc1ccc(N2CCOCC2)cc1)Nc1ccc(Cl)c(Cl)c1	82.1*	3.5	-0.89	-7.8	-81.7
O=C(NCCC1=CCCCC1)c1ccc2c(c1)N(Cc1ccccc1)C(=O)CS2	82.0*	-11.6	-1.28	-7.2	-82.5
CC(C)Cn1c(SCc2nc3ccccc3c(=O)[nH]2)nc2ccccc2c1=O	8.3	-4.5	-1.79	-10.9	-7.9
CN1CCN(c2nc(C#N)cc(-c3ccccc3)n2)CC1	-12.4	-14.9	0.31	-7.3	12.4
O=C(NCCN1CCOCC1)c1ccc2c(c1)N(Cc1ccccc1)C(=O)CS2	20.7	4.9	-0.2	-5.5	-20.8
Cc1ccc(/C=C(/C#N)c2nc(CCN3C(=O)c4ccccc4C3=O)cs2)cc1	-2.5	-19.3	-3.16*	2.1	3.3
Cc1nc(SCc2c(F)cccc2Cl)c2c(=O)n(C)c(=O)n(C)c2n1	-16.6	1.4	/	-20.6	13.6
Cc1ccc(C(=O)Nc2cccc(N(C)S(C)(=O)=O)c2)cc1S(=O)(=O)Nc1ccccc1	36.7	-1.0	-3.12*	4.6	-35.5
Cc1cc(N2CCN(C(=O)OC(C)(C)C)CC2)n2ncnc2n1	-16.9	5.3	-0.02	-6.5	15.3
COc1cccc(C(=O)Nc2nc(-c3ccc(S(=O)(=O)N4CCOCC4)cc3)cs2)c1	11.5	-10.5	-3.28*	-17.7	-6.5
COc1ccc(-c2nn3c(-c4ccccc4)nnc3s2)cc1	-4.8	-5.2	-1.61	-12.0	4.9
COc1ccc(NC(=O)COC(=O)c2c3c(nc4ccccc24)CCCC3)cc1	/	9.9	-4.52*	-6.7	/
COC(=O)c1nn(-c2ccccc2)c(Cl)c1/C=N/OCc1ccc(Cl)cc1Cl	-8.6	8.4	0.59	-14.6	9.4
Cc1ccccc1Nc1nc(N)nc(CSc2nc3ccccc3c(=O)n2CCCO)n1	/	/	-1.18	/	/
C/C(=C/C(=O)NCc1ccccc1)C(=O)O	5.1	-14.4	0.04	-9.0	-4.3
COC(=O)c1nn(-c2ccccc2)c(-c2ccccc2)c1C(=O)c1ccccc1	-14.2	2.4	-3.33*	-1.6	11.1
SMILES	sEH inh	PLK1 PBD inh	PTK2B oligo ant	PLK1 inh	sEH act
COC(=O)c1ccc(Cl)c(-c2ccc(/C=N/NC(=O)Nc3ccccc3)o2)c1	0.7	19.7	-3.17*	-13.3	0.7
O=C(Nc1ccc(Cl)c(Cl)c1)N1CCSCC1	81.7*	11.3	1.81	-7.1	-81.5
Cc1cc(Cl)c(S(=O)(=O)N2CCCCCC2)cc1OCC(=O)NC1CCCCC1	-7.3	6.9	0.99	-4.8	6.3
Cc1cc([N+](=O)[O-])c2[nH]c(C(=O)N/N=C/c3ccccc3C(=O)O)c(-c3ccccc3)c2c1	5.5	6.2	-3.03*	-6.5	-8.2
C=CCn1c(SCC(=O)c2cccs2)nc2sc(CC)cc2c1=O	0.4	-9.8	-3.23*	-5.4	-0.7
O=C(Nc1nc(-c2nc3ccccc3s2)cs1)c1ccc(S(=O)(=O)N2CCOCC2)cc1	-1.4	7.4	-3.6*	-9.8	0.1
CCCCSc1nnc2nc(C)cc(C)n12	5.0	-11.2	0.3	-4.4	-4.7
O=C(Nc1nc(-c2ccc(S(=O)(=O)N3CCCC3)cc2)cs1)c1cccs1	8.4	13.1	-3.21*	0.9	-4.9
CCCCN1C(=O)Cc2c1nc(N)c1c(N)nc(N(CCC)CCC)c(C#N)c21	/	-16.4	-3.64*	2.7	/
O=S(=O)(c1ccc2c(c1)OCCO2)N1CCN(c2cccc(Cl)c2)CC1	-10.7	-7.5	-3.9*	-16.3	11.0
COc1cccc(-c2nc(CS(=O)CC(=O)NC3CCCC3)c(C)o2)c1 (stereo unspecified)	/	15.3	/	66.4*	/
Cc1ccccc1Nc1nc(N)nc(CSc2nc3ccccc3c(=O)n2C)n1	-2.6	1.2	-3.11*	-196.0	0.8
COc1ccnc(Nc2ccc(C)c(C)c2)c1C#N	-7.3	-9.7	0.68	-9.5	9.2
Cc1cc(C)n(-c2nc(Nc3ccccc3C(F)(F)F)nc(-n3nc(C)cc3C)n2)n1	11.1	3.5	-3.51*	-4.9	-6.5
CC1CN(S(=O)(=O)c2ccc(NC(=O)c3cc(-c4ccccc4O)n[nH]3)cc2)CC(C)O1 (stereo unspecified)	8.8	15.3	-3.07*	-13.2	-8.2
COc1cc(Br)c(C(C)NC(=O)c2cccc(Br)c2)cc1OC (stereo unspecified)	-12.2	22.0	-3.22*	-3.8	15.1
CCN1CCN(CCNC(=O)CS(=O)(=O)Cc2nc(-c3ccc(C)cc3)oc2C)CC1	/	-9.1	/	64.6*	/
O=C1C(NS(=O)(=O)c2cccs2)=C(N2CCN(c3cccc(C(F)(F)F)c3)CC2)C(=O)c2ccccc21	3.6	-20.7	-0.7	-4.8	-3.6
O=C(c1cc2ccccc2cc1OCC(O)CN1CCCCC1)N1CCCCC1 (stereo unspecified)	/	7.7	/	66.0*	/
COc1ccc(S(=O)(=O)N(C)CC(=O)Nc2ccccc2C(F)(F)F)cc1Cl	-8.2	-17.4	-0.42	-8.3	6.7
O=C(CN1C(=O)c2ccccc2C1=O)Nc1ccccc1C(=O)NC1CCCCC1	13.9	-1.2	0.57	-2.4	-13.7
c1nc(N2CCOCC2)c2[nH]cnc2n1	-16.4	0.6	0.23	63.0*	10.2
O=S(=O)(/C=C/c1ccccc1)N1CCN(c2cccc(Cl)c2)CC1	-37.5	-7.4	-1.25	-13.8	37.6*
Clc1ccc(C2=Nn3c(nnc3-c3cc(-c4ccccc4)n[nH]3)SC2)cc1	13.1	-5.7	-1.16	-11.9	-13.1
COC(=O)c1sccc1NC(=O)CN(C)NS(=O)(=O)c1ccc(F)cc1	3.1	-22.7	0.26	2.6	-2.1
COc1cccc(-c2nc(CS(=O)CC(=O)O)c(C)o2)c1 (stereo unspecified)	-1.1	15.7	/	-8.6	2.9
CN1CC(c2ccc(Cl)c(Cl)c2)[C@@]2(COc3ccccc3C2=O)[C@@]12C(=O)Nc1ccccc12 (stereo partly specified)	/	2.8	-3.39*	-6.6	/
O=C(NNC(=O)c1cc(-c2ccc(Cl)cc2Cl)nc2ccccc12)Nc1ccccc1	-4.5	3.4	-3.48*	-5.7	5.7
CC(=O)OC1CCC2(C)C(COc3ccc4ccc(=O)oc4c3)C(C)(O)CCC2C1(C)C (stereo unspecified)	-2.0	-4.4	-3.31*	-10.2	2.8
